Experimental data published in PubChem BioAssay (EPA / NIEHS).
Values joined by “and” are separate entries in the source; they are usually repeats but may differ in a detail not shown here. Equal entries are not always repeated. Results filed as inconclusive are left out. Active and inactive are the calls of the source. Rule for the calls: active = hit-call score of the fitted dose curve at least 0.9, where 1 is the maximum; inconclusive = response in the unintended direction; inactive = score below 0.9.

Test: TOX21_p53_BLA_p3_viability: Viability Assessment in the Tox21 HCT-116 p53 Agonism Beta-lactamase Assay, Phase 3 (AID 2283593);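 note: cells exposed to compound for 16 h before reading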
Text: TOX21_p53_BLA_p3 is a cell-based, single-readout assay that uses HCT116, a human intestinal cell line, […] in a 1536-well plate.TOX21_p53_BLA_p3_viability is an assay readout measuring cellular ATP content and detected with CellTiter-Glo Luciferase-coupled ATP quantitation.TOX21_p53_BLA_p3_viability used a type of viability reporter where loss-of-signal activity can be used to understand changes in the cell viability. Furthermore, this assay endpoint can be referred to as a secondary readout, because this assay has produced multiple assay endpoints where this one serves a viability function. To generalize the intended target to other relatable targets, this assay endpoint is annotated to the cell cycle intended target family, where the subfamily is cytotoxicity.
Thawing Method: Place 14 mL of pre-warmed thaw medium into a 15 mL of conical tub. Remove the vial of cells to be thawed from liquid nitrogen and thaw rapidly by placing at 37C in a water bath with gentle agitation for 1-2 minutes. Decontaminate the vial by wiping with 70% ethanol before opening in a biological safety cabinet. Transfer the vial contents drop-wise into 14 mL of thaw medium in a sterile 15-mL conical tub. Centrifuge cells at 900 rpm for 4 minutes and resuspend in thaw medium. Transfer contents to the T75 tissue culture flask containing Thaw Medium and place flask in a humidified 37C/5% CO2 incubator. Switch to growth medium at first passage.Propagation Method: Aspirate medium, rinse once in DPBS, add 0.25% Trypsin/EDTA and swirl to coat the cell evenly. Add an equal volume of Growth Medium to inactivate Trypsin after 2-3 minutes incubation at 37C. Centrifuge cells at 900 rpm for 4 minutes and resuspend in growth medium. Cell should be passage or fed at least twice a week.Assay Protocol: Harvest cells from culture in growth medium and resuspend in assay medium. 2.2 Dispense 4000 cells/5 uL/well into 1536-well black/clear bottom plates using a Multidrop dispenser. After the cells were incubated at 37C for 5 hours, 23 nL of compounds dissolved in DMSO were transferred to the assay plate by a PinTool resulting in a 217-fold dilution. Incubate the plates for 16 hours at 37C, 5% CO2. Add 1 uL of 6X LiveBLAzer FRET B/G (CCF4-AM) Substrate Mixture to each well using a BioRAPTR dispenser and incubate the plates at room temperature for 2 hours. Measure fluorescence intensity at 460 and 530 nm emission and 405 nm excitation by an Envision detector. Data is expressed as the ratio of 460nm/530nm emissions. Add 4 uL of Cell-titer Glo to each well using BioRAPTR and incubate the plates at room temperature for […]. For cell viability readout that measures cytotoxicity, 4 ul/well of CellTiter-Glo reagent was added into the assay plates using a Flying Reagent Dispenser. After 30 min incubation at room temperature, the luminescence intensity in the plates was measured using a ViewLux plate reader.

| SMILES | outcome | AC50 |
| --- | --- | --- |
| CCCCNc1ccccc1 | inactive | – |
| CCCCCCOC(=O)c1ccccc1O | inactive | – |
| CC(CCl)OP(=O)(OC(C)CCl)OC(C)CCl (stereo not drawn) | inactive | – |
| O=S(=O)(O)c1ccc2ccccc2c1 | inactive | – |
| Nc1ccc([N+](=O)[O-])cc1O | inactive | – |
| Nc1ccc(S(=O)(=O)Nc2nccs2)cc1 | inactive | – |
| C(=C(c1ccccc1)c1ccccc1)c1ccccc1 | inactive | – |
| Nc1cc(Cl)c(N)c(Cl)c1 | inactive | – |
| Oc1ccc(Nc2ccccc2)cc1 | inactive | – |
| CC/C=C\CCOC(C)=O | inactive | – |
| CCc1ccc(C(c2ccc(CC)cc2)C(Cl)Cl)cc1 | inactive | – |
| CCCCCCOC(=O)c1ccccc1 | inactive | – |
| COC(=O)C1CCC(C(=O)OC)CC1 (stereo not drawn) | inactive | – |
| Cc1ccc(S(=O)(=O)NCl)cc1 | inactive | – |
| O=C(C=Cc1ccccc1)OCC=Cc1ccccc1 | inactive | – |
| CCCCCCCCCCCCCCCC[N+](C)(C)Cc1ccccc1 | – | 33.5 µM (active) and 9 µM (active) |
| CC(Cc1ccc(O)c(O)c1)C(C)Cc1ccc(O)c(O)c1 (stereo not drawn) | – | 86.7 µM (active) |
| OC[C@@H](O)[C@@H](O)[C@H](O)[C@@H](O)CO | inactive | – |
| C#C[C@]1(O)CC[C@H]2[C@@H]3CCc4cc(OC)ccc4[C@H]3CC[C@@]21C | inactive | – |
| c1ccc(B(c2ccccc2)c2ccccc2)cc1 | inactive | – |
| C1COCCN1 | inactive | – |
| CCN(CC)c1ccc2c(C)cc(=O)oc2c1 | inactive | – |
| CNC(=S)NC | inactive | – |
